TDP1 cell noCPT: qHTS for Inhibitors of human tyrosyl-DNA phosphodiesterase 1 (TDP1): qHTS in cells in absence of CPT. DT40 Tdp1-/- hTDP1 cells, no CPT, ATP luminescence, 48 h. 420,000 compounds, 15% hits. Potency, µM (highest dose often 46.2 µM), inactives show top-dose activity change, negative = growth inhibition, actives largely listed as inhibitors; also: nearly all actives have a fitted effect of over 55% in size
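Seeded 400 DT40-hTDP1 cells/well (vehicle DMSO, no 20 nM CPT); pinned compounds; ≥48 hr at 37 °C; CellTiter-Glo luminescence as viability measure.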
VDR inhibitor: blocks the human vitamin D receptor; P11473; VDR-SRC2-3 peptide fluorescence polarization, 2 h; Potency, µM, for inactives: max response, negative = inhibition, actives largely listed as inhibitors; 400,000 compounds, 0.93% hits; AID 504847
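Compounds are added to VDR with labelled SRC2-3 coactivator peptide and held 2 h at room temperature. Inhibition of the VDR–peptide interaction is then read as a change in fluorescence polarization.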
DT40 TDP1 CPT: DT40-hTDP1 cell growth loss with CPT; chicken DT40 Tdp1-/-;hTDP1 cells + 20 nM CPT, ATP luminescence, 48 h; Potency, µM (doses to about 46.2 µM), for the others: at the top dose activity change, negative = growth inhibition, actives largely listed as inhibitors; 420,000 compounds, 12% hits; also: nearly all actives have a fitted effect of over 55% in size
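Cell growth measured by CellTiter-Glo luminescence after a minimum 48 h, 37 C compound exposure with 20 nM CPT in Tdp1-knockout DT40 cells stably expressing hTDP1, seeded 400/well; qHTS titration format.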
KAT2A inh: blocks human GCN5L2 histone acetyltransferase. Potency, µM (top dose mostly 58.9 µM), for inactives: top-dose activity change, negative = inhibition, most hits filed as inhibitors. 390,000 compounds, 0.21% hits. Q92830. GCN5L2 HAT assay, ThioGlo1 CoA-SH fluorescence
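Fluorescence readout, Ex340nm/Em540nm: ThioGlo1 (50uM final) reacts with free CoA thiol released as 20nM GCN5L2 acetylates H3(1-25) peptide (75uM) using acetyl-CoA (70uM). Compound and enzyme sat 15 min beforehand; 20 min room-temperature reaction.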
TDP1 inh: TDP1 (human) enzyme inhibition | Q9NUW8 | recombinant TDP1, AlphaScreen DNA substrate cleavage | Potency, µM (highest dose often 130 µM), for inactives: top-dose activity change, negative = inhibition, most hits filed as inhibitors | 350,000 compounds, 0.28% hits | AID 485290; also: nearly all actives have a fitted effect of over 40% in size
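Signal: AlphaScreen proximity between streptavidin donor and anti-FITC acceptor beads on intact substrate. Reaction: Tdp1 1 nM, substrate 15 nM final, 5 min RT after 15 min compound preincubation.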
PLK1 PBD inh: inhibitors of human PLK1 polo-box domain binding. P53350. Plk1 PBD binding of FITC phosphopeptide, fluorescence polarization. Potency, µM, inactives show max response, negative = inhibition, actives largely listed as inhibitors. 360,000 compounds, 2.8% hits; also: series mostly up to about 57 µM; nearly all actives have a fitted effect of over 65% in size
Target sequence (P53350 whole entry, looked up, the tested form may be a part): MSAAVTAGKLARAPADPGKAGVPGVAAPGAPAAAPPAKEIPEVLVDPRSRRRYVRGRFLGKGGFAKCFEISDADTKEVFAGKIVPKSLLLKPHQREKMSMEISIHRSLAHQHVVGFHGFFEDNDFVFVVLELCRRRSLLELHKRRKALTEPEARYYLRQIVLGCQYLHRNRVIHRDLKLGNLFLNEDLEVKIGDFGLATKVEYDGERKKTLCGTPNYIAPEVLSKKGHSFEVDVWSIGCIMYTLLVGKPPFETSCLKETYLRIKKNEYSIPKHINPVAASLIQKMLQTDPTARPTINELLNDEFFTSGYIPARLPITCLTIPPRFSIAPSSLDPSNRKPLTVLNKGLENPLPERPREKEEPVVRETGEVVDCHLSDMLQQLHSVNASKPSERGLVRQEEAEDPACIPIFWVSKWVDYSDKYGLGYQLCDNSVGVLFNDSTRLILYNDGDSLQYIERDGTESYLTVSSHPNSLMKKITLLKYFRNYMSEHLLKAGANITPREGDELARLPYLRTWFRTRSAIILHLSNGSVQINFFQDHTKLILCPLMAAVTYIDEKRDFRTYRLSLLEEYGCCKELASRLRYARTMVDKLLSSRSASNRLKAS
The depositor's hits bear a star; u = inconclusive; x = no result shown; [ ] = another dose, or the depositor's remark. Compounds with a hit are over-represented: about 18% of the library has one in this group of screens. Calls follow the shape of the dose curve; as a rule, active = well fitted curve in the direction sought with a large enough effect; inconclusive = small, poorly fitted or top-dose-only effect, or another doubt; inactive = no such curve, though single readings can be large; an effect the other way counts as inactive or inconclusive. % is scaled to controls: 0 for no effect and ±100 for the full control effect; potency is read from the fitted curve at half-maximal effect.

SMILES	TDP1 cell noCPT	VDR inhibitor	DT40 TDP1 CPT	KAT2A inh	TDP1 inh	PLK1 PBD inh
O=C(/C=C/c1c[nH]c2ccccc12)c1cccc2ccccc12	11.6µM*	-15.0%	16.4µM*	-16.3%	2.4%	9.4%
O=C(Nc1ccc(Oc2ccccc2)cc1)C1CCN(c2ncccn2)CC1	-3.0%	5.5%	-0.8%	-2.6%	1.9%	-1.1%
CN(CC(=O)Nc1cccc(S(=O)(=O)NC2=NCCC2)c1)Cc1ccccc1Cl	-8.7%	11.1%	-19.3%	-7.1%	0.5%	-4.0%
N#C/C(=C\c1cc(Br)ccc1F)C(=O)NC1CC1	u	u	13µM*	-3.9%	1.5%	u
O=C(NC1CCCCC1)c1sc(=S)n2c1[nH]c(=O)c1ccccc12	23.1µM*	u	16.4µM*	-7.0%	1.9%	23.8µM*
CCOC(=O)CSc1nc2sc3c(c2c(=O)n1CC)CC(C)(C)OC3	-15.4%	14.0%	0.3%	-5.6%	-1.1%	-7.0%
COc1ccc(CCNC(=O)C2CCCN(c3nn4c(=O)cc(C)nc4s3)C2)cc1OC (stereo not given)	-2.6%	4.6%	2.2%	0.2%	2.4%	-0.2%
Cc1cccc(CN2CCN(C3CN(CCc4ccccc4)S(=O)(=O)C3)CC2)c1 (stereo not given)	u	x	u	x	x	4.2%
O=C(CCCCCN1C(=O)CCC1=O)Nc1ccc2c(c1)OCO2	-22.7%	-15.5%	-6.3%	-15.1%	3.1%	23.8µM*
CCCCCCn1c(SCCN2CCOCC2)nc2c1c(=O)[nH]c(=O)n2C	-21.4%	-15.1%	-25.8%	-5.7%	8.7%	-16.8%
CCOC(=O)c1sc(SCC(=O)Nc2ccc(N(C)C)cc2)nc1N	-22.0%	10.0%	-6.3%	-9.6%	8.6%	-2.5%
CC1CC=CC2C1C(=O)N(Cc1ccccc1)C2c1ccc(F)c(/C=C/c2ccccc2)c1 (stereo not given)	x	-5.8%	x	x	-2.1%	x
CCCCNC(=O)c1sc(=S)n2c1[nH]c(=O)c1ccccc12	u	u	-25.3%	-11.4%	1.0%	26.7µM*
C1=CCN(Cc2ccccc2)C1	-2.8%	-7.4%	11.3%	-1.2%	x	-9.3%
CCOC(=O)C1(Cc2ccccc2)CCCN(C(=O)c2ccc(-n3ccnc3)cc2)C1 (stereo not given)	u	21.6%	u	-4.9%	5.0%	-0.7%
CCCn1c(SCC(=O)N2CCCCC2)nnc1C(C)C	u	79.4µM*	u	-4.6%	2.8%	10.6µM*
COc1ccc(-n2c(=O)c(CCc3ccccc3)nc3cnc(OC)nc32)cc1	u	-1.3%	u	-8.1%	x	x
COc1cc(CNc2ccc(S(N)(=O)=O)cc2)ccc1OCc1ccccc1F	u	9.3%	18.4µM*	x	x	0.6%
Cc1cc(C(=O)COc2ccc(F)cc2Br)c(C)n1C	-11.5%	23.5%	-11.7%	-6.1%	4.2%	5.8%
c1cncc(CN2CCN(c3cc(-c4cnc5ccccc5c4)nc4ccnn34)CC2)c1	-28.8%	x	u	x	x	-7.3%
O=C(COC(=O)c1cc(=O)[nH]c(=O)[nH]1)Nc1cccc(Cl)c1	14.5%	12.2%	-1.1%	-1.8%	2.2%	-0.3%
O=C(Cc1ccccc1)Nc1ccc(C(=O)NCC2COc3ccccc3O2)cc1 (stereo not given)	u	-23.9%	9.5%	-6.2%	8.2%	-15.8%
C=CCOc1ccc(/C=C\c2nc(O)c([N+](=O)[O-])c(=O)[nH]2)cc1OCC	-8.9%	u	-6.8%	-2.8%	x	-15.4%
COc1ccc(NC(=O)Cc2ccc(C)c(C)c2)cc1S(=O)(=O)N1CCCCC1	u	5.1%	u	-8.6%	-0.5%	4.7%
CCN1CCN(Cc2c(O)ccc3c2O/C(=C\C=C\c2ccccc2)C3=O)CC1	11.6µM*	-9.4%	25.9µM*	-13.7%	4.7%	18.2%
SMILES	TDP1 cell noCPT	VDR inhibitor	DT40 TDP1 CPT	KAT2A inh	TDP1 inh	PLK1 PBD inh
Oc1ccccc1Nc1nc(NCc2ccco2)c2ccccc2n1	20.6µM*	-8.9%	16.4µM*	-8.1%	10.7%	5.6%
Cc1cc(=O)n(Cc2ccccc2)c2c1c(C)nn2C	u	-1.1%	u	-6.8%	-4.5%	x
CCN(CC(=O)Nc1ccc(NC(C)=O)cc1)C(=O)c1cc(-c2ccccc2)nn1-c1ccccc1	-23.2%	-19.4%	-19.9%	-18.2%	x	-5.5%
Cn1c(=O)n(CCc2ccccc2)c(=O)c2c1nc1n2CCN1c1ccc(Cl)cc1	-13.1%	10.4%	-7.3%	-5.0%	-5.2%	x
CCN(CC)CCCC(C)Nc1cc(/C=C/c2ccccc2Cl)nc2cc(Cl)ccc12 (stereo not given)	0.891µM*	1.9%	0.631µM*	-4.9%	-0.2%	x
CCCCNc1c(-c2ccc(OC)c(SC(C)CC)c2)nc2ccc(Cl)cn12 (stereo not given)	25.9µM*	-2.9%	25.9µM*	-20.0%	-0.2%	-4.8%
CC1(OC(=O)C2CCCC2)C(=O)C=C2C=C(c3ccsc3)N(C3CCCCC3)C=C2C1=O (stereo not given)	20.6µM*	-14.3%	20.6µM*	-2.5%	10.1%[12.3 µM]	-22.4%
O=c1oc2c(CN3CCN(CCO)CC3)c(O)ccc2cc1-c1ccccc1	0.6%	-0.2%	-1.2%	31.6µM*	2.7%	x
COc1cccc(CNC(=O)CCn2c(=O)c3cccn3c3ccc(F)cc32)c1OC	23.1µM*	-7.0%	u	-9.4%	5.2%	x
Cc1ccc(C(=O)Nc2cc(S(=O)(=O)N3CCOCC3)ccc2N2CCCC2)cc1	u	0.3%	-14.9%	0.5%	1.7%	0.6%
CCOC(=O)C1CCCN(c2ncnc3c2cnn3-c2ccc(C)c(Cl)c2)C1 (stereo not given)	-13.6%	-0.7%	u	2.5%	5.2%	x
COc1cc(/C=C/[N+](=O)[O-])ccc1OC(=O)c1cc2ccccc2oc1=O	25.9µM*	u	u	-13.0%	x	13.4µM*
CC(C)(C)OC(=O)NCc1ccc(CNC(=O)c2nc[nH]c2C(=O)N2CCN(C(=O)OC(C)(C)C)CC2)cc1	18.4µM*	11.6%	u	0.5%	-0.5%	-4.4%
O=C(C[n+]1cc(-c2ccc(Cl)cc2)n2c1CCC2)Nc1nc(-c2ccccc2)cs1	5.8µM*	-7.1%	u	-0.6%	7.1%	-0.4%
CCCCCN(CCCCC)c1ccc(/C=C/c2ccnc3ccccc23)cc1	12.6µM*	x	u	x	x	x
O=C(C1=C[C@H](c2ccccc2)C[C@H](OCc2ccc(CO)cc2)O1)N1CCN(Cc2ccc3c(c2)OCO3)CC1	20.6µM*	-3.7%	u	2.4%	3.8%	4.1%
COc1ccc(CNC(=O)CN2C(=O)CSc3ccc(S(=O)(=O)N4CCCC4)cc32)cc1	u	17.7%	-21.2%	-11.8%	7.7%	x
CCn1nc(C)c(CN2CCCC(CO)(Cc3cccc(Cl)c3)C2)c1C (stereo not given)	16.4µM*	-16.6%	u	-1.2%	-2.6%	-9.8%
COc1ccc(C(=O)N2CCN(c3nc(C4CC4)nc4sc(C)c(C)c34)CC2)cc1	20.6µM*	2.0%	u	-5.4%	2.0%[0.0935 µM]	-15.0%

Screening data deposited in PubChem BioAssay by National Center for Advancing Translational Sciences (NCATS).
